Assay results: PubChem BioAssay
Values without a mark were called inactive. The source made the active and inactive calls.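 The calls were made as follows: active = thallium flux through the channel raised or lowered by more than 3 SD from vehicle-only wells, actives on both sides; inactive = the rest.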

Assays:
Assay in all cases: BK channel mutant inhibitors and activators – cell-based, U2OS BacMam, thallium flux, beta subunits, selectivity assay, profiling panel (AID 1259406);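 also: initial slope of Thallos dye fluorescence rise after thallium is added; log ratio against the mean of 0.3% DMSO vehicle wells on the same plate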
F380Y = conditions: U2OS BacMam BK variants, at 30 µM
F380Y/beta1 = conditions: U2OS BacMam BK variants, at 30 µM
F380Y/beta2Delta = conditions: U2OS BacMam BK variants, at 30 µM
F380Y/beta4 = conditions: U2OS BacMam BK variants, at 30 µM
[1] = target: Calcium-activated potassium channel subunit alpha-1 (Homo sapiens) + Leucine-rich repeat-containing protein 26 (Homo sapiens) (UniProt Q12791+Q2I0M4); conditions: U2OS BacMam BK variants, F380Y/Slo1WT/gamma1, at 30 µM
R275C = conditions: U2OS BacMam BK variants, at 30 µM
R275C/beta1 = conditions: U2OS BacMam BK variants, at 30 µM
R275C/beta2Delta = conditions: U2OS BacMam BK variants, at 30 µM
R275C/beta4 = conditions: U2OS BacMam BK variants, at 30 µM
R275C/Slo1WT/beta2 = conditions: U2OS BacMam BK variants, at 30 µM

Sequence of Calcium-activated potassium channel subunit alpha-1 (Homo sapiens) + Leucine-rich repeat-containing protein 26 (Homo sapiens) (Q2I0M4 whole entry, looked up, one chain of several): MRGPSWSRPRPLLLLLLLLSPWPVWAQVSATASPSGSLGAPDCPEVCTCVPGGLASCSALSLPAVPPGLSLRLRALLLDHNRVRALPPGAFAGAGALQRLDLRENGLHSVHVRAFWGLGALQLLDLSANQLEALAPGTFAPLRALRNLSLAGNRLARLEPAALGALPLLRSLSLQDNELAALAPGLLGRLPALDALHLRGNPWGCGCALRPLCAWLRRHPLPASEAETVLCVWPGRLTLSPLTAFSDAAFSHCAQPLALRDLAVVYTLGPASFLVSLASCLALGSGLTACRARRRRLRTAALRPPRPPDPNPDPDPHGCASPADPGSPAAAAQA

SMILES	log fold change Tl+ flux (F380Y)	log fold change Tl+ flux (F380Y/beta1)	log fold change Tl+ flux (F380Y/beta2Delta)	log fold change Tl+ flux (F380Y/beta4)	log fold change Tl+ flux [1]	log fold change Tl+ flux (R275C)	log fold change Tl+ flux (R275C/beta1)	log fold change Tl+ flux (R275C/beta2Delta)	log fold change Tl+ flux (R275C/beta4)	log fold change Tl+ flux (R275C/Slo1WT/beta2)
CC1(C)CC(=O)N(c2cc(Cl)cc(Cl)c2)C(=O)C1	0.0251	0.0345	0.0195	-0.021	-0.00455	-0.0193	0.025	0.032	-0.0103	-0.0488
Cc1c(C)c(C)c(C(=O)c2ccccc2C(=O)NN)c(C)c1C	0.0326	0.0715	0.00841	0.0586	0.0596	0.02	0.144 (active)	0.0153	0.0879 (active)	0.00811
O=C1c2ccccc2NC(c2cc(Cl)cc(Cl)c2O)N1Cc1cccnc1 (stereo not given)	0.0629	0.0897 (active)	0.0333	0.104 (active)	0.0598	0.00967	0.0327	0.0578	0.0953 (active)	-0.0554
FC(F)(F)c1cc(-c2noc(-c3ccc4c(c3)CCO4)n2)cc(C(F)(F)F)c1	0.118 (active)	0.292 (active)	0.24 (active)	0.269 (active)	0.0774	0.0291	0.191 (active)	0.182 (active)	0.0808 (active)	-0.0138
N#Cc1ccc(NCCc2ccccn2)c([N+](=O)[O-])c1	0.00452	-0.0335	-0.0123	-0.0514	-0.00295	-0.00307	-0.0352	-0.049	0.0115	0.0168
CCC(=NOc1ccc(C(F)(F)F)cn1)c1ccc(-c2ccccc2F)cc1	0.147 (active)	-0.0225	0.0209	-0.0257	-0.0559	-0.0194	0.00871	0.0154	0.0265	-0.0112
Cc1ccc(C(=O)c2c(-c3ccccc3)cc(-c3ccccc3)c3c2C(=O)CCC3)cc1	0.0109	-0.036	0.0354	-0.0286	-0.0641	0.0312	-0.0154	0.00863	-0.00364	-0.0497
Cc1cccc(N=Cc2cc(Cl)cc(Cl)c2O)c1C	0.049	0.0694	0.0737	0.0885	0.078	0.0221	0.0155	0.0671	0.00158	-0.00626
Cc1ccc(S(C)(=O)=NC(=O)c2ccc(-c3cc(C(F)(F)F)nn3C)s2)cc1 (stereo not given)	-0.000678	0.0247	-0.011	0.0284	0.0389	-0.0362	0.013	0.015	0.00574	0.0204
CC(C)C1COC(c2cccc(C3=NC(C(C)C)CO3)n2)=N1 (stereo not given)	-0.0154	0.0433	0.00332	0.0308	0.0138	-0.00894	0.00883	-0.00732	-0.00827	0.043
CCc1nc2ccccc2nc1N1CCN(S(=O)(=O)c2ccc(Cl)cc2)CC1	-0.00553	-0.0118	-0.00426	-0.00719	-1.3e-05	0.0269	0.0201	-0.0214	0.00696	-0.0158
Cc1cc(C)c2cc(C(=O)Nc3ccccc3SCc3cccc(Cl)c3F)[nH]c2c1	0.0408	0.0143	0.00341	-0.00891	-0.00142	0.000963	0.041	0.02	0.00151	0.025
CC(C)(C)NC(=S)NNc1c(Cl)cncc1Cl	-0.00302	-0.0136	-0.0137	-0.0352	-0.035	0.0328	0.0635	0.00425	-0.00379	0.0133
CS(=O)(=O)Nc1ccc(N2CCN(c3ccc(C(F)(F)F)cn3)CC2)nc1	0.0216	0.0253	0.0364	0.0379	0.0373	0.0255	0.0101	0.0279	0.0149	0.0171
O=C(CCN1CCOCC1)Nc1cc(Cl)cc(Cl)c1	0.0457	0.0335	0.00661	0.024	-0.0241	0.0216	0.0618	0.0272	0.0419	-0.0333
Cc1cc(NS(=O)(=O)c2ccc(NC(=O)c3nccnc3C(=O)O)cc2)no1	-0.0365	0.00855	-0.054	-0.0573	-0.136 (active)	-0.0122	0.022	-0.0352	0.0165	-0.0416
COc1ccc2c(OC(C)=O)coc2c1	0.00358	-0.0482	-0.00847	-0.0157	-0.0163	0.00531	-0.00826	0.012	0.0182	-0.00513
OC(Cc1ccccc1)(c1ccccc1)c1ccccc1N=Cc1ccc2c(c1)OCO2 (stereo not given)	0.00821	0.0126	-0.0347	-0.0765	-0.0874	-0.0385	-0.0387	-0.0661	-0.00775	-0.0302
COC(=O)c1cc(C)nc(Sc2n[nH]c(-c3cc(Cl)cc(Cl)c3)n2)n1	-0.0391	0.0897 (active)	0.0312	0.046	0.044	0.00719	0.0447	0.0581	0.0071	0.059
Cn1c(C(=O)O)ccc1S(=O)(=O)N(Cc1ccccc1)Cc1ccccc1	0.0347	0.205 (active)	0.0498	0.139 (active)	0.000486	0.00591	0.0906	0.0893 (active)	0.11 (active)	0.0146
CC(=O)CSc1nc(SCC(C)=O)c2cnc(N3CCCC3)nc2n1	-0.0105	-0.0297	-0.00118	-0.00484	0.0577	-0.0104	-0.000725	-0.0224	-0.00829	0.0731
CN(NC(=O)c1ccc(Cl)s1)c1cnn(-c2cc(Cl)cc(Cl)c2)c(=O)c1Cl	0.0366	-0.0161	0.019	0.00909	-0.0561	-0.0148	0.00182	0.046	-0.0313	-0.00119
CN(Cc1nnc(-c2ccc3ccccc3c2)o1)c1nnc(C(F)(F)F)s1	0.00202	0.0221	0.0123	-0.0118	-0.0041	4.3e-05	-0.0299	-0.000282	-0.0251	0.0181
CCc1[nH]c(=S)[nH]c(=O)c1C#N	-0.0598	0.0419	0.0255	0.0765	0.0111	0.0263	-0.0177	0.00491	0.0228	0.0561
CC12CC=C(C#N)C1(C)CC=C2C#N (stereo not given)	0.0296	0.00573	0.0262	0.00555	0.0366	-0.017	0.0163	-0.011	0.0134	-0.00417
CCc1ccc(C(=O)Nc2cccc(S(N)(=O)=O)c2)cc1	-0.0133	-0.00607	-0.0279	0.0112	0.028	-0.00467	-0.00416	-0.0306	0.0218	0.0201
